Screens from PubChem.
Most compounds without a hit are left out; they make up all but 2.4% or so of the library.
D2 antagonist: HTS Assay for Allosteric Antagonists of the Human D2 Dopamine Receptor: Primary Screen for Antagonists. D(2) dopamine receptor (Homo sapiens), P14416. HEK293 TREx D2 cells, calcium flux, dopamine EC80. inhibition, % at 10 µM. actives 2% (n = 340,000); in the data active = inhibition above about 30%; inactive = below that, where a call was filed; note: 0% is about no effect
Target sequence (P14416 whole entry, looked up): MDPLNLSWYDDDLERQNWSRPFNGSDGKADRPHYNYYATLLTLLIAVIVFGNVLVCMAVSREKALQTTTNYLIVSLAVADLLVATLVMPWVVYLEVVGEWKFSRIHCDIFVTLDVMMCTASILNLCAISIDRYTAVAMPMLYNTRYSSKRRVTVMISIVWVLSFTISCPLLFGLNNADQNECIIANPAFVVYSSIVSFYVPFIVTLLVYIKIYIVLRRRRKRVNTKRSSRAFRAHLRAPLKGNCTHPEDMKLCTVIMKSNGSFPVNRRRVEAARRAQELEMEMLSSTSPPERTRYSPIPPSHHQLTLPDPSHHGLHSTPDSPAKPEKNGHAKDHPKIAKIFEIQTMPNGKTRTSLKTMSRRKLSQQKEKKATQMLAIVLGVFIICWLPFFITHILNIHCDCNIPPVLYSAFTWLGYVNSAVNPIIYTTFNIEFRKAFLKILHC
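Antagonism is scored as inhibition of an EC80 dopamine-evoked calcium signal in a force-coupled, tetracycline-inducible HEK293 T-REx D2 line, with compound present 180 s before agonist.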
D2 ag-1: Beta-Arrestin HTS for Positive Allosteric Modulators of the Human D2 Dopamine Receptor: Agonists; D(2) dopamine receptor (Homo sapiens), P14416; DiscoveRx PathHunter D2 beta-arrestin, luminescence, 90 min; 100% = 57 uM dopamine signal; activation, % (concentration not given with the values); actives 0.084% (n = 360,000); AID 624465, 2012; in the data active = activation above about 40%; inconclusive = between about 15% and that limit
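DiscoveRx PathHunter D2 beta-arrestin cells (2,100/well) attached overnight, then compound-stimulated 90 min at 37 C in HBSS/10 mM HEPES/0.1% Tween-20 buffer; beta-galactosidase complementation read by luminescence after 1 h at ambient temperature. Dopamine 57 uM final (EC100) as control.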
D2 PAM-1: HTS Assay for Positive Allosteric Modulators of the Human D2 Dopamine Receptor: Primary Screen for Potentiators. HEK293 T-REx D2, calcium flux, EC20 dopamine potentiation. D(2) dopamine receptor (Homo sapiens), P14416. actives 0.34% (n = 340,000). potentiation, % at 10 µM;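 active = potentiation over 3 SD above the plate norm, cut at about 30% in these data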; note: 0% is about no effect
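Potentiation of an EC20 dopamine calcium response is measured in a force-coupled, tetracycline-inducible Hek293 Trex D2 line. Compound-only kinetic reads over 180 s flag agonists before dopamine addition.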
D2 ag-2: HTS Assay for Allosteric Agonists of the Human D2 Dopamine Receptor: Primary Screen for Agonists; HEK293 T-REx D2 cells, calcium flux agonist mode; activation, % at 2 µM; actives 0.53% (n = 340,000); AID 485358, 2010;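 active = activation over 3 SD above normal in the single-dose calcium agonist read, cut at about 30% in these data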; note: 0% is about no effect
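Agonism scored from kinetic calcium signal (1 read/sec, 180 s) following compound pin transfer, after a 10 s baseline. Cells: HEK293 Trex line expressing inducible D2 receptor coupled to calcium, dye-loaded after overnight culture at 30 C.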
D2 PAM-2: Beta-Arrestin HTS for Positive Allosteric Modulators of the Human D2 Dopamine Receptor: Potentiators. DiscoveRx D2 beta-arrestin cells, luminescence, 90 min; 100% = 57 uM dopamine signal. potentiation, % (test concentration not listed). actives 0.23% (n = 360,000). AID 624464, 2012; in the data active = potentiation above about 50%; inconclusive = mostly about 30% to 49%
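PathHunter beta-arrestin assay in DiscoveRx D2 cells. Compounds were added with an EC20 of dopamine (50 nM final) for 90 min at 37 deg C. Luminescence was read 1 h after detection reagent, with 57 uM dopamine as the EC100 control.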
* marks the source's active call; other numbers are inactive results; ? = inconclusive; . = no result given.

SMILES | D2 antagonist | D2 ag-1 | D2 PAM-1 | D2 ag-2 | D2 PAM-2
Cc1ccc(C#N)c(SCCN2CCCCC2)n1 | 34* | -2 | -10 | 0 | -21
O=C(CCN1C(=O)c2ccc([N+](=O)[O-])cc2C1=O)Nc1ccc(O)cc1C(=O)O | -2 | ? | 17 | -2 | 61*
Cn1cc(CNCCCn2ncc3ccccc32)c(-c2ccccc2F)n1 | 37* | -4 | -20 | 1 | -27
CCOc1nc(-c2ccccc2)ccc1-c1noc(-c2ccc(C)cc2)n1 | . | . | 6 | -2 | .
COc1cccc(C2CC(c3ccc(Cl)cc3)n3nc(N)nc3N2)c1 (stereo unspecified) | 57* | -3 | 4 | 0 | -3
CCOc1ccc(NC(=O)Nc2cc(C(C)C)ccc2C)cc1 | 31* | . | -23 | -1 | .
Cc1nn(-c2ccccc2)c(C)c1C(=O)NCc1cccs1 | -3 | -2 | -3 | 0 | 3
CC(=O)O[C@]1(C(C)=O)CC[C@H]2[C@@H]3C=C(Cl)C4=CC(=O)[C@@H]5C[C@@H]5[C@]4(C)[C@H]3CC[C@@]21C | 40* | -3 | 6 | 1 | -5
CCN1CCSc2ccc(C(=O)NCc3cccc(F)c3)cc21 | 44* | -6 | -15 | 1 | -9
CCc1ccccc1N(C)S(=O)(=O)c1ccc(-c2cc(C)no2)s1 | 23 | 1 | 0 | -2 | 1
COc1cccc(-c2cccc(NC(=O)C3CCN(Cc4ccc(C)o4)CC3)c2)c1 | -8 | 0 | -13 | 1 | -31
Cc1ccc(C(=O)Nc2cccc(-c3nc4cccnc4s3)c2C)cc1 | . | . | 10 | 0 | .
O=C(CCS(=O)(=O)c1cccc2nsnc12)N1CCN(Cc2ccc3c(c2)OCO3)CC1 | 1 | -1 | -4 | 36* | -7
CC1CC(C)CN(CCOCCSc2ccccc2)C1 (stereo unspecified) | 65* | -3 | -21 | -1 | -30
COc1cccc(/C=C/C(=O)OCC(=O)c2ccc(Br)cc2)c1 | . | -1 | . | . | -4
COCCCn1c(C)cc(C(=O)COC(=O)CCc2nc3ccccc3c(=O)[nH]2)c1C | 31* | 7 | -2 | 1 | 1
CN(C)CCNC(=O)C1(C)Cc2c(-c3cccc(C(F)(F)F)c3)ccnc2O1 (stereo unspecified) | . | -2 | . | . | -9
CCN1C(=O)/C(=C\C=C\c2ccccc2[N+](=O)[O-])SC1=S | -1 | 1 | -3 | 0 | -2
O=C(CCc1cn2ccccc2n1)NC1CCCc2c1cnn2-c1ccccc1F (stereo unspecified) | -15 | 1 | -11 | 0 | -15
CS(=O)(=O)c1ccccc1C(=O)NC1CCCc2ccccc21 (stereo unspecified) | -6 | -1 | 37* | 1 | -3
OCC1(CCOc2ccccc2)CCN(Cc2ccccc2OC(F)F)CC1 | -3 | -1 | -17 | 0 | -25
CC(C)CNC(=O)NC(=O)COc1ncnc2sccc12 | 37* | -2 | 6 | 0 | 1
CCOC(=O)c1c(C)oc2c1c1c(c3ccccc32)OCN(CCCC(=O)O)C1 | -5 | 4 | 9 | 0 | 6
Cc1ccc(NC(=O)N2CCC(C(=O)NCc3ccccc3)CC2)cc1 | 39* | -2 | -7 | 0 | -12
CCc1ccc(NC(=O)C/C(C)=N/NC(=O)COc2ccccc2C)cc1 | 40* | -5 | -8 | 0 | -9
SMILES | D2 antagonist | D2 ag-1 | D2 PAM-1 | D2 ag-2 | D2 PAM-2
Cc1ccc(S(=O)(=O)Nc2ccc3nc(-c4cccc(Cl)c4)oc3c2)cc1 | . | . | 5 | 0 | .
COCc1c(C(=O)NC2CCCCCC2)oc2ccccc12 | 10 | ? | -27 | 31* | 10
O=C1N(CN2CCC3(CC2)OCCO3)c2ccccc2C12OCCCO2 | 4 | -3 | 6 | 0 | -10
CCN(CC)CC(O)CN1c2ccccc2Sc2ccccc21 (stereo unspecified) | -23 | 7 | -22 | -1 | -37
Cc1cc(C)cc(NC(=O)C2CCN(c3cnccn3)CC2)c1 | 33* | -8 | -38 | -1 | -5
Cc1onc(-c2ccccc2Cl)c1C(=O)NCc1nnnn1-c1ccc(F)cc1 | 11 | -1 | -3 | 1 | -3
O=Cc1ccc(OCC(=O)NCC2CCCO2)cc1 (stereo unspecified) | 30* | -6 | -10 | 0 | -7
Cc1ccc(C(=O)c2c(C)oc3c2C(=O)C(=O)c2ccccc2-3)cc1 | -36 | ? | 1 | 1 | 74*
O=C(Nc1nnc(S(=O)(=O)N2CCOCC2)s1)c1ccccc1F | -11 | -1 | 8 | 1 | -9
COc1cc(C(=O)NC2CCCc3ccccc32)cc(OC)c1C (stereo unspecified) | 55* | 1 | . | -3 | -4
COc1nc(OC)nc(N2CCCCCC2)n1 | 33* | 0 | 4 | -1 | -4
COc1ccc(C2N(Cc3ccccc3)CC(=O)N2/N=C(\C)c2ccccc2)cc1 (stereo unspecified) | 8 | -2 | 2 | -1 | -31
Cc1cccc(N(CC(=O)NCc2ccco2)C(=O)CCC(=O)Nc2ccccn2)c1C | -2 | -2 | -5 | 0 | -7
CC1CN(C(=O)/C(C#N)=C2\N=C(NC(=O)c3ccccc3Cl)c3ccccc32)CC(C)O1 (stereo unspecified) | 59* | . | 2 | 0 | .
Cc1nnc(SCC(=O)Nc2nc(-c3ccccc3)cs2)n1N | -2 | -1 | 7 | 0 | 0
Cc1cnc(NC(=O)c2c(Cl)cnn2C)s1 | 5 | 2 | 8 | 0 | -1
COc1cc(C(=O)NCC(=O)NC(C)c2ccc(-n3ccnc3)cc2)cc(OC)c1OC (stereo unspecified) | -4 | 4 | -3 | 0 | 16
c1ccc(Cc2cc[n+](Cc3ccccn3)cc2)cc1 | 42* | -2 | 9 | 0 | -2
COc1ccc([N+](=O)[O-])cc1NC(=O)C(C)OC(=O)CN1C(=O)C2CC=CCC2C1=O (stereo unspecified) | -11 | -1 | -11 | 0 | -2
O=C(c1ccccc1)N1CCc2cc(CNS(=O)(=O)c3ccc(Cl)s3)ccc21 | . | . | -2 | -1 | .
CCC(C)(C)NC(=O)CN(Cc1ccc2c(c1)OCO2)C(=O)CCC(=O)Nc1cc(C)ccn1 | 42* | -5 | 13 | 0 | -8
Cc1ccc(NC(=O)/C(C#N)=C(\N)C(Cl)(Cl)Cl)nc1 | 33* | 0 | 19 | 0 | 1
CCOc1ccccc1-n1c(SCC(=O)N2CCCC2)nnc1-c1ccc(O)cc1 | 2 | 0 | 31* | -1 | -3
COc1ccc(S(=O)(=O)N2CCC(C(=O)N(C)Cc3ccc(C)o3)CC2)cc1OC | -9 | -4 | 7 | 1 | -9
FC(F)(F)c1ccc(Oc2ccccc2Cl)nc1 | 7 | -3 | 8 | 2 | -1
